{
  "source": "PubChem BioAssay (NCI)",
  "note": "About 83,000 compounds went through this panel and 20% of them were active in at least one assay; those are over-represented in the sample as a whole.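 Cells were grown in 96-well plates and exposed to the test compound at a single concentration for 48 hours; results are reported as percent growth, with values below 10 considered active.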 Values without a mark were called inactive. Active and inactive are the calls of the source.",
  "data": [
    {"tested_on": "OVCAR-3 ovarian", "test": "NCI-60 one-dose screen, 48 h (100 = growth as untreated, 0 = no growth, -100 = all killed)", "conditions": "10 µM unless noted", "values": [
      {"smiles": "O=C(NNc1nc2cc(C(F)(F)F)ccc2n2cccc12)c1cnccn1", "growth": "-47.7% (active)"},
      {"smiles": "Cc1cccc(NC(=O)[C@]23CCC(C)(C)CC2C2=CCC4[C@@]5(C)C[C@@H](O)[C@H](O)[C@@](C)(CO)C5CC[C@@]4(C)[C@]2(C)CC3)c1", "note": "(stereo partly drawn)", "growth": "41.3%"},
      {"smiles": "CCCCSc1nc(NCCc2c[nH]c3ccccc23)c(C#N)c(-c2ccc(F)cc2)n1", "growth": "74.3%"},
      {"smiles": "COc1ccc(-c2ccnc(SCc3cc4cc(Cl)ccc4[nH]c3=O)n2)cc1", "growth": "58.2%"},
      {"smiles": "O=c1[nH]c2ccccc2cc1CSc1nccc(-c2ccc3ccccc3c2)n1", "growth": "102%"},
      {"smiles": "CCCCCCCCc1ccc(S(=O)(=O)Nc2ccc(CC)cc2C(=O)O)cc1", "growth": "113%"},
      {"smiles": "COc1cc(OC)c2c3nc4cc(C)c(C)cc4nc3n(CCN(C)C)c2c1", "growth": "97.7%"},
      {"smiles": "N#Cc1c(-c2cccc(O)c2O)cc(-c2ccc3ccccc3c2)[nH]c1=O", "growth": "18.9%"},
      {"smiles": "O=c1[nH]n(C(=S)N/N=C/c2ccccc2Cl)c(=O)c2ccccc12", "growth": "24%"},
      {"smiles": "COc1ccc(C(=O)/C=C/c2cccc(Cl)c2Cl)cc1S(N)(=O)=O", "growth": "-56.1% (active)"},
      {"smiles": "COc1ccc(C(=O)/C=C/c2cccnc2)cc1S(N)(=O)=O", "growth": "17%"},
      {"smiles": "Cc1cc2nc3c4ccccc4n(CC4=NCCN4)c3nc2cc1C", "growth": "55.2%"},
      {"smiles": "CCCCCCCCc1ccc(C(=O)Nc2cccc(P(=O)(O)O)c2)cc1", "growth": "106%"},
      {"smiles": "Cc1cc2nc3c([nH]c2cc1C)c1ccc(=O)cc1n3CCN(C)C", "growth": "67.3%"},
      {"smiles": "O=C(c1ccc(Cl)cc1)c1ccc(OCCCN2CCN(c3ccncc3)CC2)cc1", "growth": "56.4%"},
      {"smiles": "CCCCSc1nc(NCCc2c[nH]c3ccccc23)c(C#N)c(-c2ccccc2)n1", "growth": "55.9%"},
      {"smiles": "O=C1N/C(=N\\c2nccs2)S/C1=C\\C=C/c1ccccc1", "growth": "50.7%"},
      {"smiles": "CC(=O)OC[C@@]1(C)C2CC[C@]3(C)C(CC=C4C5CC(C)(C)CC[C@]5(C(=O)Nc5cccc(C)c5)CC[C@]43C)[C@@]2(C)C[C@@H](OC(C)=O)[C@@H]1OC(C)=O", "note": "(stereo partly drawn)", "growth": "47.5%"},
      {"smiles": "COc1ccc(C(SCCNCc2cc(N(C)C)ccn2)(c2ccccc2)c2ccccc2)cc1", "growth": "-1.36% (active)"},
      {"smiles": "O=c1onc(-c2cc3ccccc3nc2Cl)n1-c1cccc2ccccc12", "growth": "64%"},
      {"smiles": "COc1ccc(C2=NN(c3ccccc3)C(c3ccc(OCc4ccccc4)c(OC)c3)C2)cc1OC", "note": "(stereo not drawn)", "growth": "109%"},
      {"smiles": "Nc1n[nH]c2cccc(C#Cc3cccc(NC(=O)c4cccc(Cl)c4)c3)c12", "growth": "43.3%"},
      {"smiles": "O=C(Cn1c2c(sc1=O)[C@H]1[C@@H](O)[C@@H](O)[C@H](O)[C@@H]1CS2)N1CCOCC1", "growth": "105%"},
      {"smiles": "CC(=O)Nc1cccc(Nc2nc(N[C@H]3CCCc4ccccc43)c3ccccc3n2)c1", "growth": "107%"},
      {"smiles": "N/C(=N\\c1nc2ccccc2s1)NC(=O)NCCCCCCO", "growth": "61.8%"},
      {"smiles": "COc1ccc2c(c1)C(=N/N=C(\\C)c1ccc(OC)c(S(N)(=O)=O)c1)C(=O)N2", "growth": "106%"},
      {"smiles": "CCCSc1nc(NCCc2c[nH]c3ccccc23)c(C#N)c(-c2ccc(F)cc2)n1", "growth": "84.9%"},
      {"smiles": "O=c1[nH]c2ccccc2cc1CSc1cccc(Nc2nccc(-c3ccc4ccccc4c3)n2)c1", "growth": "117%"},
      {"smiles": "CCN(CC)c1ccnc(CNCCSC(c2ccccc2)(c2ccccc2)c2ccc(C)cc2)c1", "growth": "-88.4% (active)"},
      {"smiles": "CN(C)CCn1c2ccccc2c2nc3cc(C(F)(F)F)ccc3nc21", "growth": "69.2%"},
      {"smiles": "CC1(C)CC[C@]2(C(=O)Nc3ccc(Br)cc3)CC[C@]3(C)C(=CCC4[C@@]5(C)C[C@@H](O)[C@H](O)[C@@](C)(CO)C5CC[C@]43C)C2C1", "note": "(stereo partly drawn)", "growth": "-4.06% (active)"},
      {"smiles": "CCC(C)(C)c1ccc(OCCCCCCN2CCN(c3ccncc3)CC2)cc1", "growth": "38%"},
      {"smiles": "COc1ccc(C(=O)/C=C/c2ccc(Cl)c(Cl)c2)cc1S(N)(=O)=O", "growth": "-23.5% (active)"},
      {"smiles": "Cc1cc(N=C2NC(=O)CS2)n[nH]1", "growth": "105%"},
      {"smiles": "Cc1ccc(C(=O)CSc2nc3ccc(F)cc3c(=O)n2-c2ccc(Cl)cc2)cc1", "growth": "82.4%"},
      {"smiles": "COc1ccc(C(=O)/C=C/c2cccc(Br)c2)cc1S(N)(=O)=O", "growth": "-47.7% (active)"},
      {"smiles": "Cc1sc(C(NC(=O)OCCn2c([N+](=O)[O-])cnc2C)C(F)(F)Cl)nc1-c1ccc(OC(F)(F)F)cc1", "note": "(stereo not drawn)", "growth": "-59.6% (active)"},
      {"smiles": "COc1ccc(NC(=O)Cn2c3c(sc2=O)[C@H]2[C@@H](O)[C@@H](O)[C@H](O)[C@@H]2CS3)cc1", "growth": "109%"}
    ]}
  ]
}
